# Among all 290,000 compounds or so, about 3,000 (1%) were called active. No stated cut-off is given here; in the data, active means inhibition mostly above about 36% (no sharp cut-off); inactive means mostly below about 34%. This excerpt belongs to a sample that is enriched for actives.
# Biological target: T1, Nucleotide-binding oligomerization domain-containing protein 1, Homo sapiens (UniProt Q9Y239)
# T1 sequence (whole entry): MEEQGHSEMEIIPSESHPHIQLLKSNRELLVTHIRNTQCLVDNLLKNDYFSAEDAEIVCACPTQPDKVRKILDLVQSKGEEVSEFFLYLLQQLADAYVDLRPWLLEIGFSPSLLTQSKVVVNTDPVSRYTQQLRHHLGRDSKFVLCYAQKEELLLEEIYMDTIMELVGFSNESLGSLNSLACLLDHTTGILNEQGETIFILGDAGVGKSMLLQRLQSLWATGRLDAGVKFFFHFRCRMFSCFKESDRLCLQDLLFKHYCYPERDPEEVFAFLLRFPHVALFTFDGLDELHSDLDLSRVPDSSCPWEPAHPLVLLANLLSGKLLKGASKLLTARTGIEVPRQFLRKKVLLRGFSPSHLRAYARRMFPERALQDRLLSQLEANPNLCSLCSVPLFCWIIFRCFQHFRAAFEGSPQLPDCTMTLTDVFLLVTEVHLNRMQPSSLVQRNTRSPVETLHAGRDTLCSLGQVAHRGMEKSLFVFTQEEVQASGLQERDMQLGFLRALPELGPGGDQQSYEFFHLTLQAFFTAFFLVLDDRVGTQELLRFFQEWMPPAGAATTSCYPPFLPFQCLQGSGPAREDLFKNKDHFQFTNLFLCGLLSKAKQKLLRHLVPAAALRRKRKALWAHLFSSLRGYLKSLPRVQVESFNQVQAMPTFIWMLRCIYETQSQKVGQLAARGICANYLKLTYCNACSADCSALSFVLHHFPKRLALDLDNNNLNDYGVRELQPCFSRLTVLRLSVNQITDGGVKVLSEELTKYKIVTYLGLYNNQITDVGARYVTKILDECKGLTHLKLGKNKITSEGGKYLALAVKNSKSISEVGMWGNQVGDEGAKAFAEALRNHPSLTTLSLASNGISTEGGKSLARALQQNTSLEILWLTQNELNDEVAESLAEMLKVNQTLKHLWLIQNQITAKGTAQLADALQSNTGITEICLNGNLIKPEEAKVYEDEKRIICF
# Assay: inhibition of NOD1-driven NF-kB reporter – cell-based, luminescence, uHTS, primary screen (AID 1578)
row,SMILES,outcome
1,OCCCNc1ncnc2scc(-c3ccc(Cl)cc3)c12,active
2,COc1ccc(-c2cc(=O)oc3cc(OC(=O)C4CCCCC4)c(Cl)cc23)cc1,active
3,COc1cccc(CN(C)C(=O)CNC(=O)c2ccc(-c3ccccc3)cc2)c1OC,active
4,Cn1cnnc1Sc1ccc(/C=C/C(=O)c2ccc(O)cc2)cc1[N+](=O)[O-],active
5,O=C(Nc1ccccc1C(=O)Nc1nnc(C(F)(F)F)s1)c1ccccc1Cl,active
6,CC(C)(C)C(=O)Nc1ccc(NC(=O)c2ccco2)nc1,active
7,Cc1csc2c(N3CCN(C(=S)Nc4ccc(C(F)(F)F)cc4)CC3)ncnc12,active
8,OCCCNc1cc(-c2ccnc(Nc3cccc(Cl)c3)n2)ccn1,active
9,Cc1[nH]c(=O)c(C(=O)/C=C/c2ccccc2)c2c1CCCC2,active
10,Cc1ccc(S(=O)(=O)Nc2cccc3cccnc23)cc1,active
11,O=C(Cn1ncc(Cl)c(Cl)c1=O)N1CCc2ccccc21,active
12,O=C(Nc1ccc(Cl)c(Cl)c1)Nc1ccc(Br)cc1F,active
13,Cc1nnc(SCC(=O)N2CCC(c3noc4ccc(F)cc34)CC2)s1,active
14,Cc1cccc(Cc2cnc(N3C(=N)SC(C)C3=O)s2)c1 (stereo not drawn),active
15,C/C(=N\NC(=O)c1ccccc1Cl)c1ccccn1,active
16,O=S(=O)(c1ccc2c(c1)OCCO2)N1CCN(c2ncnc3sccc23)CC1,active
17,Cc1ccc(S(=O)(=O)Nc2nc3ccccc3nc2Nc2cccc(S(=O)(=O)N3CCCC3)c2)cc1,active
18,Clc1ccccc1C1=Nn2c(nnc2-c2ccncc2)SC1,active
19,O=C(Nc1nnc(-c2ccccc2)o1)c1ccc(Cl)cc1,active
20,CC(C)(C)c1ccc(-c2noc(CCC(=O)Nc3cccnc3)n2)cc1,active
21,Cn1c(Sc2ccc(Br)cc2)c(C=O)c2ccccc21,active
22,Cn1c(=O)c2c(nc(NCc3ccco3)n2C/C=C/c2ccccc2)n(C)c1=O,active
23,N=C1SCC(=O)N1c1ncc(Cc2ccc(F)cc2)s1,active
24,O=C(/C=C/c1ccc2c(c1)OCO2)Nc1nc(-c2ccccc2)cs1,active
25,Fc1ccc(NC(=S)N2CCCN(c3ccc(C(F)(F)F)cn3)CC2)c(F)c1,active

row,SMILES,outcome
1,CCCc1nc2c(=O)n(C)c(=O)nc-2n(C)n1,active
2,COc1ccc(OC)c(/C=C/c2ccc3cccc(O)c3n2)c1,active
3,COc1ccc(-c2cn[nH]c2-c2ccc(O)cc2O)cc1,active
4,O=[N+]([O-])c1ccc(N/N=C/c2sc(N3CCOCC3)nc2-c2ccccc2)c(S(=O)(=O)Nc2ccccc2Cl)c1,active
5,O=C(N/N=C/c1ccccn1)c1cc(-c2ccc(Br)cc2)nc2ccccc12,active
6,COc1cccc(NS(=O)(=O)c2ccc3c(c2)CCN3C(C)=O)c1,active
7,Cc1ccc(NC(=O)Nc2nnc(-c3ccncc3)s2)cc1C,active
8,O=C(COc1ccc(Br)cc1Cl)NC(=S)N1CCc2ccccc21,active
9,CN(Cc1nccs1)C(=O)c1cc(COc2cccc3cnccc23)on1,active
10,N#CC1=C(N)N2C(=C(C#N)C1c1ccc(Br)cc1)Nc1ccccc12 (stereo not drawn),active
11,Cn1cc(C(=O)CCl)c2ccccc21,active
12,Cc1nc(SCC(=O)Nc2nc3ccccc3s2)c(C#N)c(C)c1C,active
13,COc1cccc(C(=O)Nc2ccc3nc(N4CCN(c5ncccn5)CC4)cc(C)c3c2)c1OC,active
14,Cc1[nH]c2ccccc2c1C(=O)CCl,active
15,Cc1ccc(NC(=O)c2cc3c(s2)CCCC3)cc1S(=O)(=O)Nc1ccccc1Cl,active
16,CCOC(=O)CC1CCCCN1C(=O)c1cc(COc2cccc3cnccc23)on1 (stereo not drawn),active
17,CCN(Cc1ccccc1)S(=O)(=O)c1ccc(C(=O)Nc2nnc(C3CC3)o2)cc1,active
18,CC1CCCCN1c1ncnc(N)c1[N+](=O)[O-] (stereo not drawn),active
19,COc1ccc(-[n+]2c(C)cc(/C=C3\Sc4ccccc4N3C)cc2C)cc1.[I-],active
20,O=C(Sc1cccc2cccnc12)c1ccc(F)cc1,active
21,CS(=O)(=O)c1ccc(C(=O)OCc2nnc(-c3ccccc3)o2)cc1[N+](=O)[O-],active
22,S=C(NNc1ccnc2cc(Cl)ccc12)Nc1ccccc1Cl,active
23,COc1ccc(-c2csc3ncnc(NCCCO)c23)cc1,active
24,O=C(COc1ccc(Br)cc1)Nc1ccc(Cc2ccncc2)cc1,active
25,CCC(=O)Nc1cccc(C(=O)/C=C/c2cc(Br)ccc2OC)c1,active

row,SMILES,outcome
1,COc1ccc(-c2cc(C(F)(F)F)nc(S(C)(=O)=O)n2)cc1OC,active
2,CCCCn1c(SCC(=O)Nc2nnc(CC)s2)nc2c1c(=O)n(C)c(=O)n2C,active
3,Cc1ccc(C(=O)Nc2ccccc2-c2ccccc2)cc1[N+](=O)[O-],active
4,CC(=O)NC(=C(Cl)Cl)S(=O)(=O)c1ccccc1,active
5,COc1ccc(OC)c(CCNC(=O)Cn2nc(C)c3c(C)n(-c4ccc(C)cc4)nc3c2=O)c1,active
6,Cc1c(CCC(=O)O)c(=O)oc2cc(OCc3ccccc3Br)ccc12,active
7,Cn1c(=O)c(C#N)c(-c2ccc(F)cc2)c2cc(C(=O)c3cc(Cl)cc(Cl)c3O)cnc21,active
8,CC(C)(C)OC(=O)NCC(=O)Oc1cc2oc(=O)cc(-c3ccccc3)c2cc1Cl,active
9,Cc1ccc(NC(=O)C2CCCN(c3ncnc4c3nc3n4CCCCC3)C2)nc1 (stereo not drawn),active
10,CCOc1ccc(-n2c(C)c(C(C)=O)c3cc(OC(C)=O)ccc32)cc1,active
11,O=C(N/N=C/c1ccccn1)c1cc([N+](=O)[O-])cc([N+](=O)[O-])c1,active
12,Cc1ccc(-n2nc3c(=O)n(C(C)C(=O)NCCCc4ccccc4)nc(C)c3c2C)cc1 (stereo not drawn),active
13,CCCCN(CC)S(=O)(=O)c1ccc(C(=O)Nc2nnc(-c3ccccc3Cl)o2)cc1,active
14,CC1Cc2ccccc2N1C(=S)NC(=O)c1cccc(Br)c1 (stereo not drawn),active
15,Cc1ccc(Nc2cc(C)nn2-c2nc(C)cc(=O)[nH]2)cc1,active
16,COc1ccc2cc3c(N)nn(C(=O)c4ccccc4[N+](=O)[O-])c3nc2c1,active
17,COc1ccc(Nc2oc(COc3ccccc3OC)nc2C#N)cc1,active
18,COC(=O)Cc1[nH]n(-c2nc3ccccc3s2)c(=O)c1C(C)=Nc1ccc(C)cc1,active
19,O=C(Nc1ccc(S(=O)(=O)N2CCCCC2)cc1)c1ccc(CN2CCc3ccccc3C2)cc1,active
20,Cc1ccc(-c2csc(NC(=O)C3=NN(c4ccccc4)C(=O)CC3)n2)cc1,active
21,Cc1ccc(C)c(N2CCN(C(=O)CCS(=O)(=O)c3ccc4c(c3)NC(=O)C(C)S4)CC2)c1 (stereo not drawn),active
22,COC(=O)c1cccc2c1-c1ccccc1/C2=N/O,active
23,Cc1cc(C(=O)N/N=C/c2cc(Br)cc(Br)c2OC(=O)c2cccc(F)c2)n[nH]1,active
